High-throughput results as filed in PubChem BioAssay.
The entries come from a sample that favours hits as a whole.
AmpC detergent: qHTS Inhibitors of AmpC Beta-Lactamase (assay with detergent); P00811; AmpC hydrolysis of nitrocefin, absorbance 480 nm, 0.01% Triton; Potency, µM (highest dose often 114 µM), most hits filed as inhibitors; 370,000 tested, 0.041% active; further: nearly all actives have a fitted effect of over 25% in size
Target sequence (P00811 whole entry, looked up): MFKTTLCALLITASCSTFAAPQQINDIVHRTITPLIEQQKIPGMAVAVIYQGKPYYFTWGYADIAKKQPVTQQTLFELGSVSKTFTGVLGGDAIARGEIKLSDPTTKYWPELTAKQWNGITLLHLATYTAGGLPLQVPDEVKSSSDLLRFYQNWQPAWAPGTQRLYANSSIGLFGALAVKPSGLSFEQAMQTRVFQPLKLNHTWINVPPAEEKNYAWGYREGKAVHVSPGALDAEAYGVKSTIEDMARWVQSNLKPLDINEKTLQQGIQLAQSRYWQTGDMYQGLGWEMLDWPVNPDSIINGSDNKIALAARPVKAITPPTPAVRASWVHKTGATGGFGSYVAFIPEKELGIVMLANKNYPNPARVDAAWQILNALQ
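AmpC (5.3 nM in the dispensed reagent) in 20 mM phosphate pH 7.0 with 0.01% (detergent screen) or 0.0001% Triton X-100 was preincubated with compounds for 15 min at room temperature. Nitrocefin was then added from an 800 uM solution, and hydrolysis was followed at 480 nm.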
SARS PLpro yeast: qHTS of Yeast-based Assay for SARS-CoV PLP; S. cerevisiae expressing SARS-CoV PLpro, growth rescue; Potency, µM (doses to about 32.9 µM), most hits filed as activators; AID 485353, 2010; 330,000 tested, 0.19% active; calls by dose curve; further: nearly all actives have a fitted effect of over 55% in size
AmpC inh no detg: qHTS Inhibitors of AmpC Beta-Lactamase (assay without detergent). 330,000 tested, 0.52% active. AmpC nitrocefin hydrolysis, absorbance 480 nm, 0.0001% Triton. AID 485341, 2010. Potency, µM (doses to about 57.1 µM), actives largely listed as inhibitors; further: nearly all actives have a fitted effect of over 20% in size
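AmpC (5.3 nM in the dispensed reagent) in 20 mM phosphate pH 7.0 with 0.01% (detergent screen) or 0.0001% Triton X-100 was preincubated with compounds for 15 min at room temperature. Nitrocefin was then added from an 800 uM solution, and hydrolysis was followed at 480 nm.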
CHX counter: Cycloheximide Counterscreen for Small Molecule Inhibitors of Shiga Toxin. max response, %. cell reporter, cycloheximide protein synthesis inhibition counterscreen. AID 2314, 2010. 300,000 tested, 12% active; in the data active means max response mostly above about 13%, no sharp cut-off; inactive means mostly below about 14%; further: read at 38.3 µM for the half of the compounds with a filed dose
Shiga toxin inh: A qHTS for Small Molecule Inhibitors of Shiga Toxin; Vero cells, Shiga toxin protein synthesis inhibition reporter; inhibition, % at 38.7 µM; 290,000 tested, 9.2% active; AID 2315, 2010; in the data active means inhibition mostly above about 28%, no sharp cut-off; inactive means mostly below about 43%
AMA1 RON2 block: qHTS for Inhibitors of AMA1-RON; Towards Development of Antimalarial Drug Lead: Primary Screen. Plasmodium falciparum AMA1 (3D7) - RON2 peptide interaction. AlphaScreen AMA1-biotinylated RON2 peptide binding. Potency, µM (top dose mostly 58.2 µM), actives largely listed as inhibitors. 360,000 tested, 0.2% active. AID 720542, 2013; further: nearly all actives have a fitted effect of over 45% in size
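AMA1 (3D7) with his tag at 25 nM final met compounds first, then biotinylated RON2 peptide at 25 nM; detection used donor plus acceptor beads, 10 µg/mL apiece, read by AlphaScreen after 30 min at room temperature.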
Hits are given with their value; [ ] = dose if it differs, or a comment. Unless noted, the call rests on the fitted dose curve; in most records, active means well fitted curve in the direction sought with a large enough effect; inconclusive means small, poorly fitted or top-dose-only effect, or another doubt; inactive means no such curve, though single readings can be large; an effect the other way counts as inactive or inconclusive.

For CCC(C)NC(=O)c1ccc2nc(Cc3ccc(OC)cc3)oc2c1 (configuration not stated) the results were AmpC detergent inactive, SARS PLpro yeast inactive, AmpC inh no detg inactive, CHX counter inactive, Shiga toxin inh inactive and AMA1 RON2 block inactive.
For C/C(=N\NC(=O)c1ccc(CSc2nncn2C)cc1)c1cccs1 the results were AmpC detergent inactive, SARS PLpro yeast inactive, AmpC inh no detg inactive, CHX counter 28, Shiga toxin inh 107 and AMA1 RON2 block inactive.
`NC(=O)c1ccsc1NC(=O)COC(=O)COc1ccccc1[N+](=O)[O-]` gave AmpC detergent 56µM, SARS PLpro yeast inactive, AmpC inh no detg inactive and AMA1 RON2 block inactive.
For CC(C)(C)NC(=S)Nc1ccc(Br)cc1 the results were AmpC detergent inactive, SARS PLpro yeast inactive, AmpC inh no detg inactive, CHX counter 32, Shiga toxin inh 58 and AMA1 RON2 block inactive.
CC(=O)N1N=C(c2ccc(C)cc2)CC1c1ccc2c(c1)OCO2 (configuration not stated) was read as AmpC detergent inactive, SARS PLpro yeast inactive, AmpC inh no detg inactive, CHX counter 45, Shiga toxin inh 52 and AMA1 RON2 block inactive.
`Cc1cc2c(=O)n(C)c(SCC(=O)Nc3ccccc3)nc2s1` gave AmpC detergent inactive, SARS PLpro yeast inactive, AmpC inh no detg inactive, CHX counter 22.2, Shiga toxin inh 54.6 and AMA1 RON2 block inactive.
CCC(C)NCCOc1ccc(C)cc1[N+](=O)[O-] (configuration not stated) was read as AmpC detergent inactive, SARS PLpro yeast inactive, AmpC inh no detg inactive, CHX counter inactive, Shiga toxin inh inactive and AMA1 RON2 block inactive.
Screening CCC(CC)C(=O)Nc1cccc(-c2cn3cccnc3n2)c1 returned AmpC detergent inactive.
`CC(=O)Nc1cccc(C(=O)OCC(=O)NCc2ccc(F)cc2)c1` gave AmpC detergent inconclusive, SARS PLpro yeast inactive, AmpC inh no detg inactive, CHX counter inactive, Shiga toxin inh inactive and AMA1 RON2 block inactive.
Screening CC(OC(=O)c1cc(=O)[nH]c2ccccc12)c1ccccc1 (configuration not stated) returned AmpC detergent inactive, SARS PLpro yeast inactive, AmpC inh no detg inactive, CHX counter 32, Shiga toxin inh 70 and AMA1 RON2 block inactive.
Screening CSc1nc2c(cc1C#N)CCC2 returned AmpC detergent inactive, SARS PLpro yeast inactive, AmpC inh no detg inactive, CHX counter inactive, Shiga toxin inh inactive and AMA1 RON2 block inactive.
`O=C(NCCN1CCOCC1)C1(C(F)(F)F)C/C(=C\Cc2ccccc2)CCCO1` (configuration not stated) gave CHX counter inactive, Shiga toxin inh inactive and AMA1 RON2 block inactive.
NCCc1nc2ccccc2s1 was read as AmpC detergent inactive, SARS PLpro yeast inactive, AmpC inh no detg inactive, CHX counter inactive, Shiga toxin inh inactive and AMA1 RON2 block inactive.
For Cc1ccc(C(=O)Nc2ccc3cn[nH]c3c2)cc1S(=O)(=O)N1CCOCC1 the results were AmpC detergent inactive, SARS PLpro yeast inactive, AmpC inh no detg inactive, CHX counter 21.2, Shiga toxin inh 49.2 and AMA1 RON2 block inactive.
For COc1cc(/C=N/N=C(/N)c2nonc2N)cc(Br)c1OCc1ccccc1C the results were AmpC detergent inactive, SARS PLpro yeast inactive, AmpC inh no detg inactive, CHX counter inactive, Shiga toxin inh inactive and AMA1 RON2 block inactive.
`COC(=O)c1cc(Nc2cc(C)c3c(O)cccc3n2)cc(C(=O)OC)c1` gave AmpC detergent inactive, SARS PLpro yeast inactive, AmpC inh no detg inactive, CHX counter 16, Shiga toxin inh inactive and AMA1 RON2 block inactive.
For COc1ccccc1NC(=O)C(=O)N/N=C/c1cccs1 the results were AmpC detergent inactive, SARS PLpro yeast inactive, AmpC inh no detg inactive, CHX counter 38, Shiga toxin inh 99 and AMA1 RON2 block inactive[11.6 µM].
Screening Cc1ccc(NC(=S)Nc2ccc(Br)cc2)cc1 returned AmpC detergent inactive, SARS PLpro yeast inactive, AmpC inh no detg inactive, CHX counter inactive, Shiga toxin inh inactive and AMA1 RON2 block inactive.
For O=c1c2ccccc2nnn1COc1cccc(Cl)c1 the results were AmpC detergent inactive, SARS PLpro yeast inactive, AmpC inh no detg inactive, CHX counter 55, Shiga toxin inh 124 and AMA1 RON2 block inactive.
Screening C/C(=N\n1c(C)nc2ccccc2c1=O)c1ccc(C)o1 returned AmpC detergent inactive, SARS PLpro yeast inactive, AmpC inh no detg inactive, CHX counter inactive, Shiga toxin inh inactive and AMA1 RON2 block inactive.
Screening c1cc2c(cc1-n1cnnn1)OCO2 returned AmpC detergent inactive, SARS PLpro yeast inactive, AmpC inh no detg inactive, CHX counter inactive, Shiga toxin inh inactive and AMA1 RON2 block inactive.
`CCc1cccc(OCC(=O)Nc2ccc(S(=O)(=O)Nc3ccccn3)cc2)c1` gave AmpC detergent inactive, SARS PLpro yeast inactive, AmpC inh no detg 10µM, CHX counter inactive, Shiga toxin inh inactive and AMA1 RON2 block inactive.
For O=C(CCS(=O)(=O)c1ccccc1)NC12CC3CC(CC(C3)C1)C2 the results were AmpC detergent inconclusive, SARS PLpro yeast inactive, AmpC inh no detg inactive, CHX counter 25.2, Shiga toxin inh inactive and AMA1 RON2 block inactive.
Screening O=C(/C=C/c1ccco1)NC(=S)Nc1ccccc1N1CCCC1 returned AmpC detergent inactive, SARS PLpro yeast inactive, AmpC inh no detg inactive, CHX counter inactive, Shiga toxin inh inactive and AMA1 RON2 block inactive.
`CN(C)c1ccc(C(=O)OCC(=O)N2CCCC2)cc1` gave AmpC detergent inactive, SARS PLpro yeast inactive, AmpC inh no detg inactive, CHX counter 32, Shiga toxin inh 53 and AMA1 RON2 block inactive.
For N/C(=N\O)c1ccc(N2CCN(c3ncccc3C(F)(F)F)CC2)nc1 the results were AmpC detergent inactive, SARS PLpro yeast inactive, AmpC inh no detg inactive, CHX counter 39, Shiga toxin inh 73 and AMA1 RON2 block inactive.
